Test results published in PubChem BioAssay.
For some assays here: Results with a measured potency or affinity are listed apart. Active and inactive are the calls of the source. Unless noted, the rule behind the calls is not given here.

Key:
[1] = antimalarial activity against Dd2 strain (AID 2302;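 active = growth inhibition above 50% at the single 2 µM test dose, taken to imply half-maximal potency below 2 µM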;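 note: 0% = DMSO untreated growth and 100% = chloroquine plus artemisinin killed control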); settings: P. falciparum Dd2 in RBCs, LDH growth readout, 72 h; at 2 µM; active compounds read high
[2] = human hepatoma cell viability loss – ATP luminescence, cytotoxicity control for P. falciparum antimalarial project, primary screen (AID 2303;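 active = inhibition above 50%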;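 note: 0% = DMSO wells and 100% = digitonin-killed cells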); settings: HepG2 viability, 24-48 h, at 10 µM, active compounds read high
[3] = biological target: L-lactate dehydrogenase (Plasmodium falciparum (isolate CDC / Honduras)) (UniProt Q27743); test: PfLDH activity inhibition – cell lysate, 3D7 strain, counter-screen for P. falciparum growth inhibition project (AID 2304);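 note: 0% = vehicle and 100% = reference inhibitor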; settings: P. falciparum 3D7 crude extract, LDH APAD/NBT absorbance; at 2 µM; active compounds read high
Sequence of L-lactate dehydrogenase (Plasmodium falciparum (isolate CDC / Honduras)) (Q27743 whole entry, looked up): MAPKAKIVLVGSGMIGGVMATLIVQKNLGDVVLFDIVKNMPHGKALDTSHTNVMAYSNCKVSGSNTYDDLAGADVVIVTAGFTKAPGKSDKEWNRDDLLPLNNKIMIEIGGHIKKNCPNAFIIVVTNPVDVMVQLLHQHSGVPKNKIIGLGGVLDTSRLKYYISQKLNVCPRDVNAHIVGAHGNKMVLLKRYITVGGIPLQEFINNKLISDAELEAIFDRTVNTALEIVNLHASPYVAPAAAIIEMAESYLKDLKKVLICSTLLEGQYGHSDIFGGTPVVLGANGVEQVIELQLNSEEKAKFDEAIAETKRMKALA

[4] = inhibition of 3D7 malaria parasite growth – strain 3D7 (AID 2306);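 note: 0% = DMSO wells and 100% = chloroquine plus artemisinin control wells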; settings: P. falciparum 3D7 erythrocytic growth, LDH absorbance, 72 h; at 2 µM; active compounds read high
[5] = biological target: Calcium-dependent protein kinase 1 (Plasmodium falciparum (isolate 3D7)) (UniProt P62344); test: PfCDPK1 kinase inhibitors, biochemical, TCAMS library (AID 1159585; cut-off not given, nearly all actives have IC50 up to about 0.98 µM;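 note: inhibitors leave more ATP so luminescence rises with inhibition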); settings: recombinant PfCDPK1, Kinase-Glo ATP depletion luminescence
Sequence of Calcium-dependent protein kinase 1 (Plasmodium falciparum (isolate 3D7)) (P62344 whole entry, looked up): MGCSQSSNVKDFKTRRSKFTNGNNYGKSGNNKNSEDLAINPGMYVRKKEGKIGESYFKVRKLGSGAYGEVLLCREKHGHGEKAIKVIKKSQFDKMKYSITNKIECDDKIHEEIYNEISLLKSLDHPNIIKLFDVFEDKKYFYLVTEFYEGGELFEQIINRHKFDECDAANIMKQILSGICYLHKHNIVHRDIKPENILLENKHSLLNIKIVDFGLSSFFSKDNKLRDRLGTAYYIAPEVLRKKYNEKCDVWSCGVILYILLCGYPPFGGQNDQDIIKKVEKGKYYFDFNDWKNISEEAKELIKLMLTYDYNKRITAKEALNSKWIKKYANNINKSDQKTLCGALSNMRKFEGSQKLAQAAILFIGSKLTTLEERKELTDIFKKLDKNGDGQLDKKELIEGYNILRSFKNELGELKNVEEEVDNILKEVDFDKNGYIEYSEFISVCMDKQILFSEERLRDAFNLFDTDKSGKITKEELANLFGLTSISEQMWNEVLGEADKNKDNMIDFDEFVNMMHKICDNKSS

[6] = biological target: Plasmodium falciparum protein kinase 6 (PK6, PF3D7_1337100) (UniProt Q8IDW1); test: PfPK6 kinase inhibitors, biochemical, TCAMS library (AID 1159586); settings: recombinant PfPK6, Kinase-Glo ATP depletion luminescence
Sequence of Plasmodium falciparum protein kinase 6 (PK6, PF3D7_1337100) (Q8IDW1 1-305): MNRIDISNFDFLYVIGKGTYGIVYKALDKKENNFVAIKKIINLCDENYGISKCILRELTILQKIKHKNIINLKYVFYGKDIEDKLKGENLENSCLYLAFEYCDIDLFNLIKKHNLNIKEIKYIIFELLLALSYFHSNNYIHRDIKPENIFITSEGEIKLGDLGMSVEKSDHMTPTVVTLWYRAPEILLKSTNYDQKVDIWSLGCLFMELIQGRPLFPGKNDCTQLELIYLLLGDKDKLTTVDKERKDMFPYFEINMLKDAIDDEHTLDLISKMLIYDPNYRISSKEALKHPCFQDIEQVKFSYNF

[7] = biological target: Protein kinase 7 (PK7), Plasmodium falciparum 3D7 (PF3D7_0213400) (UniProt Q7YTF7); test: inhibition of Plasmodium PK7 catalytic activity – biochemical, TCAMS antimalarial set, Kinase-Glo luminescence (AID 1159587); settings: recombinant PfPK7, Kinase-Glo ATP depletion luminescence
Sequence of Protein kinase 7 (PK7), Plasmodium falciparum 3D7 (PF3D7_0213400) (Q7YTF7 1-343): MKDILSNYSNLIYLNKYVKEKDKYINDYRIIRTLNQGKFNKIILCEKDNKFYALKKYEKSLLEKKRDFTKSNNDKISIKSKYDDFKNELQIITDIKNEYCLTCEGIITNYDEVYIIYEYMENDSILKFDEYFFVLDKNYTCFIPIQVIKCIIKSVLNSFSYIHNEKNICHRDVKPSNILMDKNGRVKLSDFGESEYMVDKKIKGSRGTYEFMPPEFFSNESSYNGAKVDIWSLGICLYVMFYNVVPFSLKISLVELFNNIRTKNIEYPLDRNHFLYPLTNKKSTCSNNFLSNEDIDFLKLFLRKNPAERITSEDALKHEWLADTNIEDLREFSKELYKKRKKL

[8] = biological target: Calcium-dependent protein kinase 4 (Plasmodium falciparum (isolate 3D7)) (UniProt Q8IBS5); test: PfCDPK4 kinase inhibitors, biochemical, TCAMS library (AID 1159588; cut-off not given, nearly all actives have IC50 up to about 0.91 µM); settings: recombinant PfCDPK4, Kinase-Glo ATP depletion luminescence
Sequence of Calcium-dependent protein kinase 4 (Plasmodium falciparum (isolate 3D7)) (Q8IBS5 whole entry, looked up): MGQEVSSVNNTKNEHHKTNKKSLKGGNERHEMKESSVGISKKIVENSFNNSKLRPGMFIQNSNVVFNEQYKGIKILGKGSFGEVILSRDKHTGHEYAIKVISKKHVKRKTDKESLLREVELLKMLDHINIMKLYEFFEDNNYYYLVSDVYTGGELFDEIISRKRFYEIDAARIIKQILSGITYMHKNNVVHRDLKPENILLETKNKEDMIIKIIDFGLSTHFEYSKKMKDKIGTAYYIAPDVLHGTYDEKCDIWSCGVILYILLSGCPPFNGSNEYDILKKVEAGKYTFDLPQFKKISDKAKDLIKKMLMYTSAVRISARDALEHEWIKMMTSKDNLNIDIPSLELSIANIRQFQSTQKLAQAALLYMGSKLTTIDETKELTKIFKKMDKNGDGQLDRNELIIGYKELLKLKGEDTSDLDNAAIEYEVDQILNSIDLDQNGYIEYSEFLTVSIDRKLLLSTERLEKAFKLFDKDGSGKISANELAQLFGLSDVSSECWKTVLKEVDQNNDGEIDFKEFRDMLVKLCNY

COc1cccc(CC(=O)N2CCC(n3c(C)nc4ccc(C)cc43)CC2)c1
inactive: inhibition [2] 1% | inhibition [3] -2% | outcome [5] | outcome [6] | outcome [7] | outcome [8]
active: growth inhibition [1] 99% | growth inhibition [4] 100%

NC(=Nc1nc(-c2ccccn2)cc2ccccc12)c1cccc(Cl)c1
active: growth inhibition [1] 99% | inhibition [2] 54% | growth inhibition [4] 101%
inactive: inhibition [3] 0% | outcome [5] | outcome [6] | outcome [7] | outcome [8]

CCc1c(C)nc(-n2nc(C)cc2NC(=O)C2c3ccccc3Oc3ccccc32)[nH]c1=O
inactive: inhibition [2] 37% | inhibition [3] 1% | outcome [5] | outcome [6] | outcome [7] | outcome [8]
active: growth inhibition [1] 80% | growth inhibition [4] 89%

Cc1ccccc1C1CCN(C2CCC(NC(=O)c3ccc(-c4ccccc4)s3)CC2)CC1 (stereo not given)
active: growth inhibition [1] 84% | growth inhibition [4] 101%
inactive: inhibition [2] 26% | inhibition [3] 0% | outcome [5] | outcome [6] | outcome [7] | outcome [8]

Cc1nc2ccc3ccc(CNc4ccc(C#N)cc4)cc3c2c(=O)[nH]1
inactive: inhibition [3] 8% | outcome [5] | outcome [6] | outcome [7] | outcome [8]
active: growth inhibition [1] 56% | inhibition [2] 55% | growth inhibition [4] 84%

Cc1cc2ccccc2n1CC(=O)N1CC(C(=O)N2CCCCC2)Oc2ccccc21 (stereo not given)
active: growth inhibition [1] 77% | growth inhibition [4] 99%
inactive: inhibition [2] -1% | inhibition [3] 2% | outcome [5] | outcome [6] | outcome [7] | outcome [8]

COc1ccc2nccc(CCN3C[C@H](CNCc4ccc5c(n4)NC(=O)CS5)[C@H](O)C3)c2n1
inactive: growth inhibition [1] 26% | inhibition [2] 4% | inhibition [3] -2% | outcome [5] | outcome [6] | outcome [7] | outcome [8]
active: growth inhibition [4] 86%

O=C(Nc1cccc(-c2cccc(-c3nc4ccc(C(F)(F)F)cc4[nH]3)c2)c1)c1cccnc1
active: growth inhibition [1] 70% | inhibition [2] 57% | growth inhibition [4] 100%
inactive: inhibition [3] -6% | outcome [5] | outcome [6] | outcome [7] | outcome [8]

N#Cc1ccc(S(=O)(=O)N2C(c3cccc([N+](=O)[O-])c3)C(C(=O)c3ccccc3)N(C3CCCCC3)C2c2cccc([N+](=O)[O-])c2)cc1 (stereo not given)
active: growth inhibition [1] 79% | growth inhibition [4] 83%
inactive: inhibition [2] 16% | inhibition [3] -1% | outcome [5] | outcome [6] | outcome [7] | outcome [8]

CC(=O)Nc1ccc(OCCN(Cc2ccccc2C(F)(F)F)c2ccc(C#N)c(C(F)(F)F)c2)c(Cl)c1
inactive: inhibition [2] -6% | inhibition [3] -3% | outcome [5] | outcome [6] | outcome [7] | outcome [8]
active: growth inhibition [1] 78% | growth inhibition [4] 98%

Cc1cccc2[nH]c(-c3cccc(-c4cccc(CNCCc5cccn5C)c4)c3)nc12
inactive: growth inhibition [1] 49% | inhibition [2] 4% | inhibition [3] 2% | outcome [5] | outcome [6] | outcome [7] | outcome [8]
active: growth inhibition [4] 91%

c1ccc2c(Nc3ccc(OCCOCCOc4ccc(Nc5c6ccccc6nc6ccccc56)cc4)cc3)c3ccccc3nc2c1
active: growth inhibition [1] 97% | growth inhibition [4] 101%
inactive: inhibition [2] 38% | inhibition [3] 7% | outcome [5] | outcome [6] | outcome [7] | outcome [8]

Cc1cnc(CN(Cc2ccc(-c3ccc(CNCCc4ccc(S(C)(=O)=O)cc4)cn3)cc2)C(=O)c2ccc([N+](=O)[O-])c(C)c2)cn1
active: growth inhibition [4] 93%
inactive: growth inhibition [1] 15% | inhibition [2] -4% | inhibition [3] 4% | outcome [5] | outcome [6] | outcome [7] | outcome [8]

Cn1cncc1CCN(Cc1ccc(-c2ccc(C(F)(F)F)cc2)cc1)C(=O)Cn1c(CCc2cccc(F)c2F)cc(=O)c2cccnc21
inactive: inhibition [2] 44% | inhibition [3] -2% | outcome [5] | outcome [6] | outcome [7] | outcome [8]
active: growth inhibition [1] 97% | growth inhibition [4] 100%

COc1ccc(CN2CCC(CNCC(c3ccccc3)c3ccccc3)CC2)cc1
inactive: inhibition [3] -4% | outcome [5] | outcome [6] | outcome [7] | outcome [8]
active: growth inhibition [1] 95% | inhibition [2] 84% | growth inhibition [4] 102%

CCN(CC)S(=O)(=O)c1ccc(CCOCCCCCNCC(O)c2cc(Cl)c(N)c(Cl)c2)s1 (stereo not given)
active: growth inhibition [1] 80% | growth inhibition [4] 96%
inactive: inhibition [2] 35% | inhibition [3] -10% | outcome [5] | outcome [6] | outcome [7] | outcome [8]

Cc1cc(N(C)C)nc(Nc2ccc(NC(=O)C3CCCCC3)cc2)n1
active: growth inhibition [1] 68% | growth inhibition [4] 101%
inactive: inhibition [2] 3% | inhibition [3] -1% | outcome [5] | outcome [6] | outcome [7] | outcome [8]

Cc1cccc(NC(=O)NC2CCN(CCCCCNC(=O)/C=C/c3ccc(Cl)c(Cl)c3)CC2)c1
active: growth inhibition [4] 101%
inactive: growth inhibition [1] 21% | inhibition [2] 34% | inhibition [3] -3% | outcome [5] | outcome [6] | outcome [7] | outcome [8]

COc1cc2ccccc2c(CON2C(N)=NC(N)=NC2(C)C)c1OC
inactive: growth inhibition [1] 10% | inhibition [2] 2% | inhibition [3] 1% | outcome [5] | outcome [6] | outcome [7] | outcome [8]
active: growth inhibition [4] 96%

CC(CN)OCn1cnc2c(N)ncnc21 (stereo not given)
inactive: growth inhibition [1] 3% | inhibition [2] 17% | inhibition [3] 4% | outcome [5] | outcome [6] | outcome [7] | outcome [8]
active: growth inhibition [4] 95%

O=C(N[C@H]1CCN(Cc2ccc(OCCN3CCNCC3)c3ccccc23)C1)c1ccc(Cl)c(Cl)c1
active: growth inhibition [1] 99% | inhibition [2] 53% | growth inhibition [4] 100%
inactive: inhibition [3] -2% | outcome [5] | outcome [6] | outcome [7] | outcome [8]

Fc1ccc(OC2CN(c3nccc(NCc4ccccc4Cl)n3)C2)cc1
inactive: inhibition [2] -2% | inhibition [3] 6% | outcome [5] | outcome [6] | outcome [7] | outcome [8]
active: growth inhibition [1] 99% | growth inhibition [4] 98%

OCCc1ccc(Nc2nccc(-c3nnc4ccccn34)n2)cc1
active: inhibition [2] 63% | growth inhibition [4] 93%
inactive: growth inhibition [1] 46% | inhibition [3] 6% | outcome [5] | outcome [6] | outcome [7] | outcome [8]

Nc1ncc(-c2cccc(CCN3CCOCC3)c2)cc1-c1nc2ccc(Br)cc2[nH]1
inactive: inhibition [3] 4% | outcome [5] | outcome [6] | outcome [7] | outcome [8]
active: growth inhibition [1] 98% | inhibition [2] 60% | growth inhibition [4] 101%

O=C(Nc1ccc(Cl)cc1)Nc1ccc(-c2ccc(-c3nc4ccccc4[nH]3)cc2)cc1
active: growth inhibition [1] 99% | growth inhibition [4] 101%
inactive: inhibition [2] 47% | inhibition [3] 0% | outcome [5] | outcome [6] | outcome [7] | outcome [8]

O=C(CSc1n[nH]c(=O)n1Cc1ccccc1)Nc1ccccc1-c1ccccc1
inactive: growth inhibition [1] 36% | inhibition [2] -8% | inhibition [3] 3% | outcome [5] | outcome [6] | outcome [7] | outcome [8]
active: growth inhibition [4] 89%

Cc1nc(-c2cccc(C(=O)Nc3cnc4ccccc4c3)c2)no1
inactive: growth inhibition [1] 12% | inhibition [2] 15% | inhibition [3] -10% | outcome [5] | outcome [6] | outcome [7] | outcome [8]
active: growth inhibition [4] 85%

CC(C)NCc1cccc(-c2ccc(-c3nc4ccccc4[nH]3)cc2)c1
inactive: inhibition [2] 4% | inhibition [3] -2% | outcome [5] | outcome [6] | outcome [7] | outcome [8]
active: growth inhibition [1] 66% | growth inhibition [4] 101%

CC(C)(C)c1nn(-c2ccccc2)c2[nH]c(=O)c(CNCCc3ccccc3)cc12
active: growth inhibition [1] 90% | growth inhibition [4] 94%
inactive: inhibition [2] -7% | inhibition [3] 0% | outcome [5] | outcome [6] | outcome [7] | outcome [8]

Cc1cc2ccc(-c3cccc(CN)c3)cc2nc1N
active: growth inhibition [4] 100%
inactive: growth inhibition [1] 1% | inhibition [2] -4% | inhibition [3] -6% | outcome [5] | outcome [6] | outcome [7] | outcome [8]

Cc1cccc2[nH]c(-c3cccc(-c4ccc(C(=O)NCCc5ccc(O)c(=O)[nH]5)cc4)c3)nc12
inactive: growth inhibition [1] 30% | inhibition [2] 20% | inhibition [3] -1% | outcome [5] | outcome [6] | outcome [7] | outcome [8]
active: growth inhibition [4] 85%

CCCCN(CCCC)C(=NCCCCCCN=C(NC(N)=NCc1ccc(Cl)c(Cl)c1)N(CCCC)CCCC)NC(N)=NCc1ccc(Cl)c(Cl)c1
active: growth inhibition [1] 96% | growth inhibition [4] 100%
inactive: inhibition [2] 9% | inhibition [3] -7% | outcome [5] | outcome [6] | outcome [7] | outcome [8]

Cc1nc(/N=C(\N)NC(=O)NC2CCCCC2)nc2ccccc12
active: growth inhibition [1] 99% | growth inhibition [4] 95%
inactive: inhibition [2] 21% | inhibition [3] -2% | outcome [5] | outcome [6] | outcome [7] | outcome [8]

C=C(C)COc1ccc(-c2n[nH]c(C(F)(F)F)c2-c2ccccc2OC)c(O)c1
inactive: inhibition [2] 19% | inhibition [3] -5% | outcome [5] | outcome [6] | outcome [7] | outcome [8]
active: growth inhibition [1] 72% | growth inhibition [4] 98%

CN1CCCN(Cc2ccc(-c3cccc(NC(=O)c4ccc(C#N)cc4)c3)cc2)CC1
inactive: growth inhibition [1] 26% | inhibition [2] 29% | inhibition [3] -5% | outcome [5] | outcome [6] | outcome [7] | outcome [8]
active: growth inhibition [4] 100%

CC[C@H](C)CNC(=O)c1ccnc(-c2ccc(CNC3Cc4ccccc4C3)cc2)c1
inactive: inhibition [2] 18% | inhibition [3] -3% | outcome [5] | outcome [6] | outcome [7] | outcome [8]
active: growth inhibition [1] 87% | growth inhibition [4] 102%

COCc1ccccc1C(=O)NCCOc1cc(C)cc(C)c1
active: growth inhibition [1] 95% | growth inhibition [4] 96%
inactive: inhibition [2] 26% | inhibition [3] 5% | outcome [5] | outcome [6] | outcome [7] | outcome [8]

Cc1ccc2nc(C)cc(Nc3ccccc3O)c2c1
inactive: growth inhibition [1] 6% | inhibition [2] 0% | inhibition [3] -3% | outcome [5] | outcome [6] | outcome [7] | outcome [8]
active: growth inhibition [4] 96%

O=C(NCCCCN1CCC(O)(c2ccc3c(c2)OCO3)CC1)c1ccc(NC(=O)c2ccc(Cl)cc2)cc1
inactive: growth inhibition [1] 6% | inhibition [2] 15% | inhibition [3] -1% | outcome [5] | outcome [6] | outcome [7] | outcome [8]
active: growth inhibition [4] 86%

COc1cc(Nc2ccnc3ccc(C(C)(C)C)cc23)cc(OC)c1OC
inactive: inhibition [2] 12% | inhibition [3] 1% | outcome [5] | outcome [6] | outcome [7] | outcome [8]
active: growth inhibition [1] 80% | growth inhibition [4] 100%
